{
  "source": "PubChem BioAssay AID1851",
  "about": "(National Center for Advancing Translational Sciences (NCATS), 2009)",
  "note": "In all, about 16,000 compounds went through this assay and about 4,000 (25%) were called active. Another 26% or so got no clear call; they are omitted. These entries were drawn from the full list. A number with no mark means an inactive call. Calls follow the shape of the dose curve; as a rule, active = well fitted curve in the direction sought with a large enough effect; inconclusive = small, poorly fitted or top-dose-only effect, or effect the other way; inactive = no such curve, though single readings can be large or run the other way. Numbered stars: 1 amine (or outer) side, 2 acyl side, 3 side chain; on linkers, the order of the positions; unused ones are H or OH. Bridge positions count the residues as written; N and C are the ends. Square brackets hold non-standard residues; d marks the D form. Peptide text beside a SMILES is read from it. I, II: the chains in the order shown. Actinocin(9to1) = Cc1c2oc3c(C)ccc(C(=O)[*:1])c3nc-2c(C(=O)[*:2])c(N)c1=O; aThr = C[C@H](O)[C@H](N)C(=O)O; NMeV = CN[C@H](C(=O)O)C(C)C; Sar = CNCC(=O)O",
  "data": [
    {"molecular_target": "Cytochrome P450 2C9 (Homo sapiens) (UniProt P11712)", "sequence (P11712 whole entry, looked up)": "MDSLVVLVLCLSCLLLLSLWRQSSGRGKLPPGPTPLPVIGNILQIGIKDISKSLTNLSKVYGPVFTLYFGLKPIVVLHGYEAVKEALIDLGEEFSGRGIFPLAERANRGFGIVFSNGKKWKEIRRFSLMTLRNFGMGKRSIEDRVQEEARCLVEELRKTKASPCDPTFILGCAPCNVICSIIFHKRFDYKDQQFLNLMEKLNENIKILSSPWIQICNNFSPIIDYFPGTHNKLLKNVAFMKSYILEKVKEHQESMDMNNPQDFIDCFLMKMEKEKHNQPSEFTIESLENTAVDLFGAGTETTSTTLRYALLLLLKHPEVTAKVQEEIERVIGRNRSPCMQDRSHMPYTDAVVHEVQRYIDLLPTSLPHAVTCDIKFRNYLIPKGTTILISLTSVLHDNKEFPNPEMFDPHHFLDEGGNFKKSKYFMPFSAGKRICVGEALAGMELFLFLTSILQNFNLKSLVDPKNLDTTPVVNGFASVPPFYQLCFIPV", "test": "Cytochrome panel assay with activity outcomes; as to activity, negative = inhibition: % is scaled to controls: 0 for no effect and ±100 for the full control effect", "conditions": "recombinant CYP, pro-luciferin dealkylation, luminescence, p450-cyp2c9; series mostly up to 57.1 µM", "values": [
      {"compound": "COc1ccc(CCNC(=O)Cn2cnc3c2c(=O)n(C)c(=O)n3C)cc1OC", "AC50": "inactive"},
      {"compound": "CC(=O)Nc1nnc(S(N)(=O)=O)s1", "AC50": "inactive"},
      {"compound": "O=S(=O)(c1ccccc1)N1CCC2(CCCN(Cc3nccs3)C2)CC1", "AC50": "inactive"},
      {"compound": "COc1cccc(NC(=O)COC(=O)c2c3c(nc4ccccc24)CCC(C)C3)c1", "note": "(stereo unspecified)", "AC50": "11.2 µM (active)"},
      {"compound": "COc1cccc(CNc2ccc(F)c(Cl)c2)c1O", "AC50": "2.82 µM (active)"},
      {"compound": "O=C(c1cc(O)c(O)c([N+](=O)[O-])c1)c1ccccc1F", "AC50": "1.26 µM (active)"},
      {"compound": "CC1CN(C(=S)NC(=O)c2ccc([N+](=O)[O-])cc2)CC(C)O1", "note": "(stereo unspecified)", "AC50": "inactive"},
      {"compound": "O=C(NCCCn1ccnc1)Nc1ccc(Cl)cc1", "AC50": "0.316 µM (active)"},
      {"compound": "CON/C=C(\\C=Nc1ccccc1)c1ncc(C(F)(F)F)cc1Cl", "AC50": "7.94 µM (active)"},
      {"compound": "Cc1nc2cnc(Oc3cccc(Cl)c3)nc2n(C2CC2)c1=O", "AC50": "12.6 µM (active)"},
      {"compound": "COC(=O)C/C=C\\[C@@H](C)[C@@H](/C=N\\O[C@@H](C)c1cn([C@H]2COC[C@H]2O)nn1)NS(=O)(=O)c1ccc(C)cc1", "activity, negative = inhibition": "16% [at 11.4 µM]"},
      {"compound": "Cc1cccc(C(=O)NCN2CCN(c3ccccc3C#N)CC2)c1", "AC50": "inactive"},
      {"compound": "FC(F)(F)c1cc(-c2ccco2)nc(NCCc2ccccc2)n1", "AC50": "1.41 µM (active)"},
      {"compound": "O=C(Nc1ccccc1)N1CC2(CCN(C(=O)c3cnccn3)CC2)C1", "AC50": "inactive"},
      {"compound": "Cc1noc(C)c1C(=O)OCC(=O)NC(c1ccccc1)c1ccccc1", "AC50": "11.2 µM (active)"},
      {"compound": "COc1ccc2[nH]cc(CCNc3ncncc3-c3ccc(N(C)C)cc3)c2c1", "AC50": "0.501 µM (active)"},
      {"compound": "CCN(CC)C(=O)COc1ccc(S(=O)(=O)N2CCOCC2)cc1", "AC50": "inactive"},
      {"compound": "CN1c2ccccc2C(C)(C)C12C=Nc1c(cc(N3CCOCC3)c3ccccc13)O2", "note": "(stereo unspecified)", "AC50": "1.58 µM (active)"},
      {"compound": "N#Cc1cccc(-c2cc(-n3ccnc3)ncn2)c1", "activity, negative = inhibition": "-5.24% [at 2.29 µM]"},
      {"compound": "Clc1ccc(CC[C@H](Cn2ccnc2)Sc2c(Cl)cccc2Cl)cc1", "AC50": "0.0126 µM (active)"},
      {"compound": "COc1ccc(C2=Nc3cccc4cccc(c34)N2)cc1", "AC50": "inactive"},
      {"compound": "N=C(N)SCCc1ccc(OCc2ccc([N+](=O)[O-])cc2)cc1", "AC50": "inactive"},
      {"compound": "Cc1nc2cnc(Oc3ccccc3)nc2n(C)c1=O", "AC50": "inactive"},
      {"compound": "COc1ccc(CN(CCC#N)C(=S)NC(=O)c2ccccc2)cc1", "AC50": "0.631 µM (active)"},
      {"compound": "CCc1cc2c(=O)c(-c3nc4ccccc4n3C)c(C)oc2c(CN(CC)CC)c1O", "AC50": "14.1 µM (active)"},
      {"compound": "Cc1ccc(CNC(=O)Cn2cncn2)cc1", "AC50": "inactive"},
      {"compound": "Cc1ccc(Nc2nc(Cl)nc(N(C)C#N)n2)cc1", "AC50": "15.8 µM (active)"},
      {"compound": "Nc1nc(N)nc(CC(=O)O)n1", "activity, negative = inhibition": "-0.0515% [at 11.4 µM]"},
      {"compound": "COc1ncc2nc(-c3ccc(F)cc3)c(=O)n(C)c2n1", "AC50": "inactive"},
      {"compound": "Cc1noc(NS(=O)(=O)c2ccc(N/C=C/C(=O)c3ccc4c(c3)OCO4)cc2)c1C", "AC50": "12.6 µM (active)"},
      {"compound": "CSc1c(-c2ccccc2)nc2ccc(Cl)cc2c1C(=O)O", "AC50": "0.794 µM (active)"},
      {"compound": "COc1ccccc1CNc1ccnc(-c2ccccc2Cl)n1", "activity, negative = inhibition": "-21.6% [at 2.29 µM]"},
      {"compound": "Cc1c2oc3c(C)ccc(C(=O)N[C@@H]4C(=O)N[C@@H](C(C)C)C(=O)N5CCC[C@@H]5C(=O)N(C)CC(=O)N(C)[C@@H](C(C)C)C(=O)O[C@H]4C)c3nc-2c(C(=O)N[C@@H]2C(=O)N[C@@H](C(C)C)C(=O)N3CCC[C@@H]3C(=O)N(C)CC(=O)N(C)[C@@H](C(C)C)C(=O)O[C@H]2C)c(N)c1=O", "note": "(I: [aThr]V[dP][Sar][NMeV] / II: [aThr]V[dP][Sar][NMeV]; ester I:1-I:C, II:1-II:C; linker I:N-II:N via Actinocin(9to1))", "AC50": "inactive"},
      {"compound": "C=CCNC(=O)c1cccn1-c1ccsc1C(=O)OC", "AC50": "inactive"},
      {"compound": "CCCOc1ccc(C(=O)OCCN(CC)CC)cc1N", "activity, negative = inhibition": "16.1% [at 25.6 µM]"},
      {"compound": "O=C(NCCN1CCN(C(=O)c2cc3ccccc3oc2=O)CC1)c1cc2ccccc2oc1=O", "AC50": "inactive"},
      {"compound": "CCOC(=O)Cn1c(-c2ccccc2)nc2ccccc2c1=O", "AC50": "2 µM (active)"},
      {"compound": "CCn1nc(C(=O)Nc2ccccc2C)c(Cl)c1Cl", "AC50": "inactive"},
      {"compound": "CC(C)NC(=O)N1CC2(CCN(S(=O)(=O)c3ccccc3)CC2)C1", "AC50": "inactive"},
      {"compound": "CCOC(=O)c1c(C)n(C)c2ccc(OC)c(NC(=O)CN3CCCCC3)c12", "AC50": "inactive"},
      {"compound": "Cc1cccc(C)c1NC(=O)N1CCC(N2CCCCC2)CC1", "AC50": "inactive"},
      {"compound": "Cc1ccc(-c2cc(C(=O)NN=C3CCCC3)c3ccccc3n2)cc1", "AC50": "12.6 µM (active)"},
      {"compound": "Cc1cccc(NC(=O)c2cc(N3C(=O)CCC3=O)ccc2Cl)n1", "AC50": "inactive"},
      {"compound": "COc1cccc(Nc2ncc3nc(-c4cn(C)c5ccccc45)c(=O)n(CCC#N)c3n2)c1", "AC50": "inactive"},
      {"compound": "NC(N)=[N+]1CCc2ccccc2C1", "AC50": "inactive"},
      {"compound": "CCCNC(=O)OC[C@@H]1O[C@H](c2ccccc2)C=C[C@@H]1Oc1ccc(OC)cc1", "activity, negative = inhibition": "-29.7% [at 11.4 µM]"},
      {"compound": "CN1CCN(CC(=O)N2c3ccccc3C(=O)Nc3cccnc32)CC1", "AC50": "inactive"},
      {"compound": "NCCSc1nc2ccccc2s1", "AC50": "1.58 µM (active)"},
      {"compound": "O=C(c1cnccn1)N1CCC[C@@]2(CCN(Cc3ccncc3)C2)C1", "AC50": "10 µM (active)"},
      {"compound": "COc1ccc(CNC(=O)c2csc(Cc3ccc(Cl)cc3)n2)cc1", "AC50": "3.98 µM (active)"},
      {"compound": "CC[C@H](C)C(=O)O[C@H]1CCC=C2C=C[C@H](C)[C@H](CC[C@@H]3C[C@H](O)CC(=O)O3)[C@H]21", "AC50": "inactive"},
      {"compound": "Cc1ccc(NC(=O)CCC(=O)NNS(=O)(=O)c2ccccc2)c(C)c1", "AC50": "inactive"},
      {"compound": "COc1ccc(-n2c(=O)c(-c3cccs3)nc3cnc(N4CCNCC4)nc32)cc1", "AC50": "inactive"},
      {"compound": "O=C(Nc1cccnc1)c1ccc(COc2cc(Cl)ccc2Cl)o1", "AC50": "14.1 µM (active)"},
      {"compound": "Cc1cc(C)cc(N(CC(=O)NCCSc2ccccn2)S(=O)(=O)c2ccccc2)c1", "AC50": "0.282 µM (active)"},
      {"compound": "CN(C)CCN1C(=O)C(O)=C(C(=O)c2cc3ccccc3o2)C1c1ccccn1", "note": "(stereo unspecified)", "AC50": "inactive"}
    ]}
  ]
}
